Reference: PubChem BioAssay (NCATS)
Results filed as inconclusive are left out. Entries that show only a call come without a potency. The source made the active and inactive calls. Calls follow the shape of the dose curve; as a rule, active = well fitted cell-killing curve with a large enough effect; inconclusive = small, poorly fitted or top-dose-only effect; inactive = flat fitted curve, though single readings scatter.

Test: NCATS anti-infectives library activity on HEK293 viability as a counter-qHTS vs the C. elegans viability qHTS (AID 1745854)
Conditions: HEK293 viability counter-screen; series mostly up to 41.8 µM
In short: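 CellTiter-Glo luminescence, read on a CCD imager, scored viability of HEK293 cells after 24 hr compound exposure at 37C. Library tested in several concentrations, 1:5 steps, up to 41.7 uM; digitonin served as control.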
Potency is read from the fitted curve at half-maximal effect.

Row | Compound | Potency
1 | Cc1nnc(C(=O)NC(C)(C)c2nc(C(=O)NCc3ccc(F)cc3)c(O)c(=O)n2C)o1 | inactive
2 | O=P(O)(O)C(O)(Cc1cccnc1)P(=O)(O)O | inactive
3 | CCN[C@H]1C[C@H](C)S(=O)(=O)c2sc(S(N)(=O)=O)cc21 | inactive
4 | COc1ccccc1OCC(O)COC(N)=O (stereo not given) | inactive
5 | C1CCC(C(CC2CCCCN2)C2CCCCC2)CC1 (stereo not given) | 15.8 µM (active)
